# Records with an inconclusive call do not appear. Activity calls are given as the source filed them. Unless noted, calls come from the whole dose curve; as a rule, active = well fitted curve in either direction with a large enough effect (not every such curve was filed as active); inconclusive = small, poorly fitted or top-dose-only effect, or another doubt; inactive = flat fitted curve, though single readings scatter.
# Key:
# [1] = target: Lysosomal acid glucosylceramidase (Homo sapiens) (UniProt P04062); assay: Glucocerebrosidase-p2 (AID 348; in the data active = potency below about 10 µM; note: potency is the fitted concentration of half-maximal effect); details: purified GBA, blue fluorogenic substrate, 40 min
# How it was run: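 Compounds titrated from 0.6 nM upwards against 0.2 nM enzyme in pH 5.9 citric acid/KH2PO4, taurocholate, tween-20; blue fluorogenic substrate 80 uM, 40 min room temperature, stopped and read Ex 365/Em 440 for AC50.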
# [2] = AP1 Signaling Pathway (AID 357); details: ME-180 AP-1-bla reporter, EGF-induced, beta-lactamase ratio, 5 h; at 7.69 µM (top of the series) unless noted; note: % is set by controls: 0 for no effect and ±100 for the full control effect
# How it was run: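 ME-180 cells with beta-lactamase reporter under AP-1 response element, stimulated with EC50 EGF; compounds tested in titration series, 5 h at 37 °C. CCF4 substrate added 2.5 h at room temperature; 460/530 nm emission ratio gave %activity and AC50.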
# [3] = NFAT Signaling Pathway (AID 444); details: Jurkat NFAT-bla M1, carbachol, beta-lactamase ratio, 5 h; at 7.69 µM (top of the series) unless noted;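 note: carbachol stimulus at about its EC50 of 1 µM final; % is set by controls: 0 for no effect and ±100 for the full control effect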
# How it was run: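 Jurkat cells with NFAT-driven β-lactamase reporter and co-expressed M1 receptor, stimulated with carbachol (final 1 uM, ~EC50), compound titration, 5 h at 37 °C. CCF4 loaded 1 h at RT; 460/530 nm ratio gave %activity and AC50.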
# [4] = Stat Signaling Pathway (AID 446); details: ME-180 SIE beta-lactamase reporter, IL-6 stimulated, 5 h; at 7.69 µM (top of the series) unless noted;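 note: ME-180 cervical cancer cells given 40 pM IL-6 alongside compound; SIE-controlled beta-lactamase reporter measured as 460/530 nm FRET emission ratio; % is set by controls: 0 for no effect and ±100 for the full control effect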
# How it was run: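 ME-180 SIE-bla cells; overnight plating; cpd + IL-6 40 pM, 5 h, 37 C; LiveBLAzer 2.5 h RT; 460/530 nm emission ratio. Normalized to 300 pM IL-6 and 125 nM JAK inhibitor controls.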
# [5] = target: Glucocorticoid receptor (Homo sapiens) (UniProt P04150); assay: GR-GFP Redistribution (AID 450;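 active = compounds whose dose series gives a full or clear partial fitted curve of increased nuclear translocation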; note: potency is the fitted concentration of half-maximal effect); details: U2OS GR-GFP nuclear translocation, laser cytometry, 2 h
# [6] = target: Glucocorticoid receptor (Homo sapiens) (UniProt P04150); assay: GR-EFC Redistribution (AID 451; calls by dose curve; note: potency is the fitted concentration of half-maximal effect); details: CHO-K1 GR-EFC translocation, beta-gal luminescence, 2 h
# How it was run: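 CHO-K1 cells expressing nuclear EA and GR-ED fragments of b-gal; compounds titrated up to 46 uM final, 2 h at 37 C. GR nuclear translocation read as complemented b-gal luminescence after 1 h RT detection.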
# [7] = target: Mitogen-activated protein kinase 10 (Mus musculus) (UniProt Q61831); assay: JNK3 AlphaScreen Assay (AID 530); details: JNK3 lysate, c-Jun phosphorylation; series mostly up to 57.1 µM;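 note: kinase came from lysate of stimulated human HepG2 cells; signal reports phosphorylation of biotinylated GST-cJun 1-79 at Ser73 with 10 µM ATP; % is set by controls: 0 for no effect and ±100 for the full control effect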
# How it was run: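 Pre-activated (IL-1β/TNFα) JNK3 in HepG2 lysates phosphorylates biotin-GST-cJun(1-79), 10 uM ATP; anti-phospho-cJun(Ser73) AlphaScreen read at room temperature, pH 7.6 Tris buffer. Compounds pre-incubated 15 min as titrations.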
# [8] = target: 3',5'-cyclic-AMP phosphodiesterase 4B (Homo sapiens) (UniProt Q07343); assay: qHTS Assay for Inhibitors of PDE-IV (AID 607; active = well fitted activation curve with a large enough effect in the main read-out, with a control signal flat, not every such curve was filed as active; note: % of control where 0% means no effect); details: HEK293 ACTOne CNG channel cells, membrane potential fluorescence; series mostly up to 22.9 µM
# How it was run: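 ACTOne HEK293 cells carry a modified cAMP-gated CNG channel and express endogenous PDE4; plated 1000 cells/well, compounds up to 22.9 uM final. Membrane-potential dye fluorescence (ex 535/em 590) was read; parental cells received 10 uM forskolin + 100 uM RO 20-1724.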
# [9] = target: Cytochrome P450 3A4 (Homo sapiens) (UniProt P08684); assay: qHTS Assay for Activators of Cytochrome P450 3A4 (AID 885; active = well fitted curve in the direction sought with a large enough effect; an effect the other way counts as inactive or inconclusive; note: nearly all actives have a fitted effect of over 65% in size); details: recombinant CYP3A4, Luciferin-PPXE luminescence, 60 min; series mostly up to 57.1 µM
# How it was run: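 20nM CYP3A4 + 25uM Luciferin-PPXE (=KM), 200mM KPO4; cpd 10 min RT; NADPH regen, 60 min RT; stop w/ detection buffer, 20 min; luminescence. Normalized to 57 uM ketoconazole.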
# [10] = qHTS Assay for Lipid Storage Modulators (AID 1519; calls by dose curve); details: Drosophila S3 cells, BODIPY lipid droplet/cell ratio, laser cytometry, cells loaded with oleic acid; for activity change, negative = inhibition: at 57.5 µM (top of the series)
# How it was run: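 Cells seeded at 5,000 per well were treated with compounds over a concentration series and loaded with oleic acid (400 uM, as added). Lipid droplet fluorescence (488 nm excitation, 500-530 nm channel) was read by laser-scanning cytometry and normalized to 20 uM Triacsin C.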
# [11] = target: Ubiquitin carboxyl-terminal hydrolase 1 (Homo sapiens) (UniProt O94782); assay: Inhibitors of USP1/UAF1: Pilot qHTS (AID 504865; active = well fitted curve in the direction sought with a large enough effect; an effect the other way counts as inactive or inconclusive;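 note: rhodamine fluorescence freed from ubiquitin-rhodamine substrate followed over time; top concentration of the series differs between compounds; % is set by controls: 0 for no effect and ±100 for the full control effect; nearly all actives have a fitted effect of over 35% in size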); details: purified USP1/UAF1, Ub-rhodamine cleavage fluorescence; series mostly up to 54.9 µM
# How it was run: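 USP1/UAF1 complex at 1 nM preincubated 15 min at room temperature with compound, then Ub-Rho substrate added at 150 nM final. Fluorescence (480/540 nm) read kinetically in 50 mM HEPES pH 7.8, 0.5 mM EDTA, 1 mM TCEP, 0.1 mg/ml BSA, 0.01% Tween-20.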
# [12] = target: Cytochrome P450 1A2 (Homo sapiens) (UniProt P05177); assay: p450-cyp1a2 (AID 410; calls by dose curve; note: potency is the fitted concentration of half-maximal effect;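 for activity change, negative = inhibition: -100% = full effect of reference inhibitor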); details: recombinant CYP1A2, luciferin-ME demethylation, luminescence; series mostly up to 57 µM
# How it was run: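 20nM CYP1A2 with 100uM Luciferin-ME (at Km) in 100mM KPO4; compound preincubated 10 min, NADPH regeneration added, 60 min at room temperature. Luciferin quantified by luminescence after detection reagent; normalized to 57 uM furafylline.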
# [13] = target: Cytochrome P450 2D6 (Homo sapiens) (UniProt P10635); assay: qHTS Assay for Inhibitors and Substrates of Cytochrome P450 2D6 (AID 891; active = well fitted curve in the direction sought with a large enough effect; an effect the other way counts as inactive or inconclusive; note: nearly all actives have a fitted effect of over 60% in size; note: potency is the fitted concentration of half-maximal effect); details: recombinant CYP2D6, luciferin-ME EGE luminescence; series mostly up to 57.1 µM
# How it was run: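 Human CYP2D6 (5 nM) with 30 uM Luciferin-ME EGE (at Km) in 100 mM KPO4, compound preincubated 10 min, then NADPH regeneration system for 60 min at room temperature. Luciferin read by luminescence; normalized to 1.43 uM quinidine.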
# [14] = target: Cytochrome P450 3A4 (Homo sapiens) (UniProt P08684); assay: qHTS Assay for Inhibitors and Substrates of Cytochrome P450 3A4 (AID 884; active = well fitted curve in the direction sought with a large enough effect; an effect the other way counts as inactive or inconclusive; note: potency is the fitted concentration of half-maximal effect; nearly all actives have a fitted effect of over 50% in size); details: recombinant CYP3A4, Luciferin-PPXE luminescence; series mostly up to 57.1 µM
# How it was run: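 20 nM human CYP3A4 with 25 uM Luciferin-PPXE (at KM) in 200 mM KPO4, preincubated 10 min with compound; NADPH regeneration started a 60 min RT reaction. Luciferin detected by luminescence, normalized to 57 uM ketoconazole as full inhibition.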
# [15] = target: Cytochrome P450 2C19 (Homo sapiens) (UniProt P33261); assay: qHTS Assay for Inhibitors and Substrates of Cytochrome P450 2C19 (AID 899; active = well fitted curve in the direction sought with a large enough effect; an effect the other way counts as inactive or inconclusive; note: nearly all actives have a fitted effect of over 60% in size; note: potency is the fitted concentration of half-maximal effect); details: recombinant CYP2C19, luciferin-H EGE luminescence; series mostly up to 57.1 µM
# How it was run: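 Signal comes from luciferase acting on luciferin released by CYP2C19-mediated hydroxylation of Luciferin-H EGE, 10uM (KM). Assay mix: 5nM enzyme, 50mM KPO4; 60 min at 37C with NADPH regeneration. Data normalized against 57uM ketoconazole.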
# [16] = Confirmation and Secondary Assay for Modulators of Hemoglobin Beta Chain Splicing at IVS2 654 locus (AID 910; active = well fitted curve in the direction sought with a large enough effect; an effect the other way counts as inactive or inconclusive;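 note: HeLa cells stably carrying EGFP split by mutant beta-globin IVS2-654 intron; % of control where 0% means no effect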); details: HeLa EGFP-654 splicing reporter, GFP fluorescence, 48 h; series mostly up to 38.3 µM
# How it was run: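 HeLa cells stably expressing EGFP interrupted by β-globin IVS2-654 intron, seeded overnight in Opti-MEM/2% FCS, then treated 2 days at 37 °C. Restored splicing read as total peak GFP intensity per well by laser scanning cytometry (488 nm excitation, 500–520 nm emission); 500 nM antisense PNA as control.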
# [17] = Confirmation and Secondary Assay for Modulators of Hemoglobin Beta Chain Splicing at IVS2 705 locus (AID 930; active = well fitted curve in the direction sought with a large enough effect; an effect the other way counts as inactive or inconclusive;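 note: HeLa cells stably expressing the EGFP-705 splicing reporter; GFP fluorescence per well restored by corrected splicing of the IVS2-705 intron in EGFP; % of control where 0% means no effect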); details: HeLa EGFP-705 splicing reporter, GFP fluorescence, 48 h; series mostly up to 38.3 µM
# How it was run: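 HeLa cells stably carrying EGFP interrupted by mutant beta-globin intron 2 (IVS2-705) treated 2 days at 37C with compound; 500 nM antisense PNA as control. Correct splicing read as total peak GFP intensity per well by laser-scanning cytometry.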
# [18] = target: Cytochrome P450 2C9 (Homo sapiens) (UniProt P11712); assay: qHTS Assay for Inhibitors and Substrates of Cytochrome P450 2C9 (AID 883; active = well fitted curve in the direction sought with a large enough effect; an effect the other way counts as inactive or inconclusive; note: % is set by controls: 0 for no effect and ±100 for the full control effect; nearly all actives have a fitted effect of over 60% in size); details: recombinant CYP2C9, luciferin-H luminescence, 60 min; series mostly up to 57.1 µM
# How it was run: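 Signal: luciferase luminescence reporting luciferin produced by CYP2C9. Conditions: 10nM enzyme, Luciferin-H 100uM at KM, 25mM KPO4, 37C, 60 min NADPH-driven reaction. Reference: 57uM sulphaphenazole as 100% inhibition.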
# [19] = measured here: cell count channel max response
# [20] = measured here: lipid channel max response
# 3',5'-cyclic-AMP phosphodiesterase 4B (Homo sapiens), sequence (Q07343 whole entry, looked up): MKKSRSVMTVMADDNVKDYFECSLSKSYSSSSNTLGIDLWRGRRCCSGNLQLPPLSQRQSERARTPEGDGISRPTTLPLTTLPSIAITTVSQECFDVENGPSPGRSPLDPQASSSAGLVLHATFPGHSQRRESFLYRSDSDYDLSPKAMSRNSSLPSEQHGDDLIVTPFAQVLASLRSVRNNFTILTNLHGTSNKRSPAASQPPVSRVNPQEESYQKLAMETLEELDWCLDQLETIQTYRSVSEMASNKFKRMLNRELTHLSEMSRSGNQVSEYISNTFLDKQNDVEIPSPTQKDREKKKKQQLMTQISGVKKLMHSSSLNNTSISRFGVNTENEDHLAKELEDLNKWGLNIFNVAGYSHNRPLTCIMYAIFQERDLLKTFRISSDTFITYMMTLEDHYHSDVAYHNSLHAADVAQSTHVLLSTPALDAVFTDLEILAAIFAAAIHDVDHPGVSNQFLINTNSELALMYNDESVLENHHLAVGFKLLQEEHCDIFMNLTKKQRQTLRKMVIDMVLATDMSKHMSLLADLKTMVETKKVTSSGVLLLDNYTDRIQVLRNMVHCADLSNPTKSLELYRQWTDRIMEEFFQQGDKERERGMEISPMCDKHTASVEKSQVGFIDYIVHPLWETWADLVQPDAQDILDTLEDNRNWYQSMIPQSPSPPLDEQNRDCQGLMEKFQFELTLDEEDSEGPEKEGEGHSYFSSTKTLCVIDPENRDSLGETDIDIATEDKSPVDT
# Glucocorticoid receptor (Homo sapiens), sequence (P04150 whole entry, looked up, the tested form may be a part): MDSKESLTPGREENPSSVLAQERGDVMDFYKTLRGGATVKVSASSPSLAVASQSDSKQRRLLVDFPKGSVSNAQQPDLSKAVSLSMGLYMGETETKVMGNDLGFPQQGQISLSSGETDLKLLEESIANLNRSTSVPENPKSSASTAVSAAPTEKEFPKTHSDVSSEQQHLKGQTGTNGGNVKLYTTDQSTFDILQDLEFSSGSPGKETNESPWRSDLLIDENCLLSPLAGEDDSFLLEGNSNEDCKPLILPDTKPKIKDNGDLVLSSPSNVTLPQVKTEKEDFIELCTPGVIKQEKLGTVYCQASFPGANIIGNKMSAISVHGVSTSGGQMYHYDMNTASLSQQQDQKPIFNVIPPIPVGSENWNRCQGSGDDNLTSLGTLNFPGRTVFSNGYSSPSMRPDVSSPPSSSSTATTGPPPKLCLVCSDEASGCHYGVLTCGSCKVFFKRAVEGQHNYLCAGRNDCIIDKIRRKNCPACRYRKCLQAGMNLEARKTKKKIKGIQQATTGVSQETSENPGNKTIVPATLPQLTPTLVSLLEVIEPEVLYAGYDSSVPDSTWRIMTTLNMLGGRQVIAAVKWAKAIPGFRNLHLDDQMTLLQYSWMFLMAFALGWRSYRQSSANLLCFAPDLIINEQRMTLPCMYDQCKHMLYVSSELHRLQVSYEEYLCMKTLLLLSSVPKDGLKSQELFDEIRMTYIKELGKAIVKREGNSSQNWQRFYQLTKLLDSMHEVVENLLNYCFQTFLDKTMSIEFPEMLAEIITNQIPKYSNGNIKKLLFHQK
# Ubiquitin carboxyl-terminal hydrolase 1 (Homo sapiens), sequence (O94782 whole entry, looked up): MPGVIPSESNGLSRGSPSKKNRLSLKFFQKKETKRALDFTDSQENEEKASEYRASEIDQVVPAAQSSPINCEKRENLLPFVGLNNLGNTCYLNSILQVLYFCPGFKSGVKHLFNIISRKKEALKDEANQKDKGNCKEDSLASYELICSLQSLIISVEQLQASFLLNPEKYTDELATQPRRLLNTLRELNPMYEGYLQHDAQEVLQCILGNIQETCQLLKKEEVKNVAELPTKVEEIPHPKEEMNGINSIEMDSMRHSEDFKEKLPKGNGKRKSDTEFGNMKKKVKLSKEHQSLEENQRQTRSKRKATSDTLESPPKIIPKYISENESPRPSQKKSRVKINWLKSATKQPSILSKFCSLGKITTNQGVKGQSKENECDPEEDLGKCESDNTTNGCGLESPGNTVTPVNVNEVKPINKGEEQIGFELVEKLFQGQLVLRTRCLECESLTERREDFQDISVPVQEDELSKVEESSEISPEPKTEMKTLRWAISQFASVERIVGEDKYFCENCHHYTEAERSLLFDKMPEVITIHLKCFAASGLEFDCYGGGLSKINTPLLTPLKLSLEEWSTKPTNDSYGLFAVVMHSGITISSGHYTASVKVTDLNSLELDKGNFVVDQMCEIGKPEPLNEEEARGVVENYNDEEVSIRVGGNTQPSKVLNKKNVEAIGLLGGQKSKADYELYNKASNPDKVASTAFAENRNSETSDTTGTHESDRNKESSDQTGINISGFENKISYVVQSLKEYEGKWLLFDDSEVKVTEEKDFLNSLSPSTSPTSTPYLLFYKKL
# Cytochrome P450 2D6 (Homo sapiens), sequence (P10635 whole entry, looked up): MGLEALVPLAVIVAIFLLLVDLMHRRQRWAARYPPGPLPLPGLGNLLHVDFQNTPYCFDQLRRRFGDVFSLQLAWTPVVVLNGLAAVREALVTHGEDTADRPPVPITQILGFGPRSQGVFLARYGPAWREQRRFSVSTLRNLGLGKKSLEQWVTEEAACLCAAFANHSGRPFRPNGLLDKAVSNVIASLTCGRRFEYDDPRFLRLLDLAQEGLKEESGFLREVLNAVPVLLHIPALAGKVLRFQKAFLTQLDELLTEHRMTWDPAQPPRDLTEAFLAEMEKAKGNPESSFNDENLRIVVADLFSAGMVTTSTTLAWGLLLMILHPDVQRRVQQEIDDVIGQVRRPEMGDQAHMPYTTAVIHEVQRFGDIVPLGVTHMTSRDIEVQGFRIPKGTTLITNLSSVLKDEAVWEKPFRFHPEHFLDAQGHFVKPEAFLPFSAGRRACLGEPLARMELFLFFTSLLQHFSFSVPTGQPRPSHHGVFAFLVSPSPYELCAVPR
# Lysosomal acid glucosylceramidase (Homo sapiens), sequence (P04062 whole entry, looked up): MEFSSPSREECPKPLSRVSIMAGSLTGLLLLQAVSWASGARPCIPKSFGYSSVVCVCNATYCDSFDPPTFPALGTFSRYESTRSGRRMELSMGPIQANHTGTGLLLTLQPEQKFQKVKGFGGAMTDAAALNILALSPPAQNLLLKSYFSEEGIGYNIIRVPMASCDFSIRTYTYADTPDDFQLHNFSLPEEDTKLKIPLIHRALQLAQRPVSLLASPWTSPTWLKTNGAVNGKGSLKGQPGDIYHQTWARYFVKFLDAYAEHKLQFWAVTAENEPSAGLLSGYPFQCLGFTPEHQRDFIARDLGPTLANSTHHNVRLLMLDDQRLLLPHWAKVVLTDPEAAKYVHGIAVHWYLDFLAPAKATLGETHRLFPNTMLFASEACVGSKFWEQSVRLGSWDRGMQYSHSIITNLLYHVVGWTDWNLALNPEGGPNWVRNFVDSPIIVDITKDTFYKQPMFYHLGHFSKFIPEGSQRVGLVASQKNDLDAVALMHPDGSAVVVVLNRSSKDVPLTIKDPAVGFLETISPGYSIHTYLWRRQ
# Cytochrome P450 1A2 (Homo sapiens), sequence (P05177 whole entry, looked up): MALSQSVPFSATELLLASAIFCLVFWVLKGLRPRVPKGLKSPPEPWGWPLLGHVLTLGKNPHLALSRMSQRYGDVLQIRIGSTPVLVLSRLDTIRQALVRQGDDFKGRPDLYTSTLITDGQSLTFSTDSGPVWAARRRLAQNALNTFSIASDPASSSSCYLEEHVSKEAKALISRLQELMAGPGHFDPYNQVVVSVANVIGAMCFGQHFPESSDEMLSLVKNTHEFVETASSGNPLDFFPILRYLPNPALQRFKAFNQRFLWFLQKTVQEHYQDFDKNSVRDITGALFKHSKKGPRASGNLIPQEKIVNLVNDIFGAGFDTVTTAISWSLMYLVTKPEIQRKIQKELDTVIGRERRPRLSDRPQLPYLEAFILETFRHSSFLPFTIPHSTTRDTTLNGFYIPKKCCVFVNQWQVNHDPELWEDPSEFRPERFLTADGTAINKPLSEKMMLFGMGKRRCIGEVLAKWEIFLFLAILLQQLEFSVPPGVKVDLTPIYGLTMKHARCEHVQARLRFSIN
# Cytochrome P450 3A4 (Homo sapiens), sequence (P08684 whole entry, looked up): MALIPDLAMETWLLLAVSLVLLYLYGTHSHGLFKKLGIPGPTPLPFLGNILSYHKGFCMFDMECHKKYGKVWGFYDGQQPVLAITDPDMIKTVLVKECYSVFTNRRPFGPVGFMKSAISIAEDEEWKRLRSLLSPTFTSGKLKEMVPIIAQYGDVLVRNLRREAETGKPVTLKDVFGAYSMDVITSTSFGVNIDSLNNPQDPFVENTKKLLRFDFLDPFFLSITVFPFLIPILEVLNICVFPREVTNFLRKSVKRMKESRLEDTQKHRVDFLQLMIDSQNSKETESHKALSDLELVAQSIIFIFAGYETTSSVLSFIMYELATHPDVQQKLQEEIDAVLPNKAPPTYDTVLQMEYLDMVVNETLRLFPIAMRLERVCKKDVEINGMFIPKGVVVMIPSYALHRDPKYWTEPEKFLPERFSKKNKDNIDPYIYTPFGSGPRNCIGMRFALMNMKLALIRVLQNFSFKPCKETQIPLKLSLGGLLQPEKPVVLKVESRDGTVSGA
# Cytochrome P450 2C19 (Homo sapiens), sequence (P33261 whole entry, looked up): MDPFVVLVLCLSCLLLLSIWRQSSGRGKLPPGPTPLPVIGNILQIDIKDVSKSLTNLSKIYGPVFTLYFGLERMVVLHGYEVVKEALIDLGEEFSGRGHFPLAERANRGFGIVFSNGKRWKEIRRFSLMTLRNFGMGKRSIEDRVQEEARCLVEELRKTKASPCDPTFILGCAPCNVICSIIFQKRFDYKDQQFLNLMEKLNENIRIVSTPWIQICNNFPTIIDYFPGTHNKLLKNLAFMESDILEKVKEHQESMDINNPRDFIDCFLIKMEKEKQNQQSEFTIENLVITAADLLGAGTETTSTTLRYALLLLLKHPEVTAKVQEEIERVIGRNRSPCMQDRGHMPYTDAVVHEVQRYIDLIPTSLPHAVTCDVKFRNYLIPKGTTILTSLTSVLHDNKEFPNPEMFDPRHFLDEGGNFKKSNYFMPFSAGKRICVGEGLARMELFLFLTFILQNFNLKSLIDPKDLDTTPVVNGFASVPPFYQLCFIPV
SMILES,Potency [1],"activity change, negative = inhibition [2]","activity change, negative = inhibition [3]","activity, negative = inhibition [4]",Potency [5],Potency [6],Potency [7],Potency [8],Potency [9],"activity change, negative = inhibition [10]","max response [10, 19] [%]","max response [10, 20] [%]",Potency [11],Potency [12],Potency [13],Potency [14],Potency [15],Potency [16],outcome [17],Potency [18]
Cc1nc2cnc(Nc3ccccc3)nc2n(C[C@H]2CCCO2)c1=O,> 11.4 µM (inactive),-11% (inactive),9.56% (inactive),-15.1% (inactive),> 9.22 µM (inactive),> 46 µM (inactive),inactive,inactive,inactive,-5.71% (inactive),-3,-12.3,inactive,–,–,–,–,–,–,–
COc1ccccc1CN1CCCC2(CCN(C(=O)c3cccn3C)CC2)C1,> 11.4 µM (inactive),-2.64% (inactive),–,4.46% (inactive),–,> 46 µM (inactive),inactive,inactive,inactive,4.14% (inactive),21.7,29.7,–,inactive,3.16 µM (active),–,–,–,–,–
O=S(=O)(c1ccccc1)N1CCC[C@@]2(CCN(Cc3nccs3)C2)C1,> 11.4 µM (inactive),-10.5% (inactive),-1.46% (inactive),-1.53% (inactive),–,> 46 µM (inactive),inactive,inactive,inactive,0.281% (inactive),10.8,15.6,–,15.8 µM (active),2.51 µM (active),3.16 µM (active),7.94 µM (active),–,–,–
N#Cc1ccccc1-c1cncnc1NCc1cccnc1,> 11.4 µM (inactive),-25.2% (inactive),5.72% (inactive),–,–,> 46 µM (inactive),inactive,inactive,inactive,4.31% (inactive),7.61,12.5,inactive,0.0631 µM (active),–,–,–,inactive,inactive,–
N#Cc1ccc(CN2CCC3(CC2)CCN(S(=O)(=O)c2ccccc2)CC3)cc1,> 11.4 µM (inactive),-18.1% (inactive),–,1.33% (inactive),–,> 46 µM (inactive),inactive,inactive,inactive,-0.545% (inactive),11.7,10.8,–,inactive,–,–,–,–,–,–
CN1CCN(c2ncc3ncc(=O)n(Cc4cccs4)c3n2)CC1,> 11.4 µM (inactive),-18.1% (inactive),–,-10.9% (inactive),> 9.22 µM (inactive),> 46 µM (inactive),inactive,inactive,inactive,4.27% (inactive),26.8,33.1,–,3.98 µM (active),–,–,–,–,–,–
CN(C)Cc1ccccc1-c1ccc2ncnc(N(C)Cc3ccco3)c2c1,> 11.4 µM (inactive),3.42% (inactive),–,-16.1% (inactive),> 46 µM (inactive),> 46 µM (inactive),inactive,–,inactive,3.94% (inactive),7.91,12.6,inactive,2 µM (active),2 µM (active),–,–,inactive,inactive,–
CN(C)C(=O)c1ccc(-c2ccc3ncnc(NCc4cccnc4)c3c2)cc1,> 11.4 µM (inactive),-3.5% (inactive),14% (inactive),-1.99% (inactive),> 46 µM (inactive),> 46 µM (inactive),inactive,inactive,–,8.52% (inactive),9.7,16.7,inactive,–,–,–,–,inactive,inactive,–
c1ccc(-c2ccc(N3CC[C@@]4(CCCNC4)C3)cc2)cc1,> 11.4 µM (inactive),16.6% (inactive),10.5% (inactive),–,–,> 46 µM (inactive),inactive,inactive,–,4.33% (inactive),9.08,15.2,–,12.6 µM (active),–,–,–,–,–,–
CN1CC[C@@]2(CCCN(C(=O)c3cccn3C)C2)C1,> 11.4 µM (inactive),0.737% (inactive),9.28% (inactive),-1.28% (inactive),–,> 46 µM (inactive),inactive,inactive,inactive,2.7% (inactive),-0.284,4.15,–,inactive,–,–,–,–,–,–
O=C(c1cc(C(F)(F)F)cc(C(F)(F)F)c1)N1CCC2(CC1)CN(Cc1ccccc1)C2,> 11.4 µM (inactive),-4.34% (inactive),–,9.42% (inactive),–,> 46 µM (inactive),inactive,inactive,–,1.87% (inactive),22.2,24.8,–,inactive,–,–,–,–,–,–
O=C(c1cc(C(F)(F)F)cc(C(F)(F)F)c1)N1CCC[C@@]2(CCN(c3ccncc3)C2)C1,> 11.4 µM (inactive),6.68% (inactive),–,1.59% (inactive),–,> 46 µM (inactive),inactive,inactive,inactive,1.83% (inactive),-11,-5.86,–,inactive,–,6.31 µM (active),–,–,–,–
COCC(=O)N1CCC2(CC1)CN(Cc1nccs1)C2,> 11.4 µM (inactive),-21.4% (inactive),–,–,–,> 46 µM (inactive),inactive,inactive,–,3.6% (inactive),4.27,13.5,–,inactive,inactive,–,inactive,–,–,inactive

# From PubChem BioAssay (NCATS)
